Measurements published in PubChem BioAssay (EPA / NIEHS).
The source holds several records for some structures; these can differ, active in one and inactive in another. Activity calls are given as the source filed them. The calls were made as follows: active = hit-call score of the fitted dose curve at least 0.9, where 1 is the maximum; inactive = score below 0.9.

Tests used:
Conditions in all cases: primary human HUVEC with PBMC; actives raise or lower the signal
[1] = read-out: Interleukin-1 alpha (IL1a), IL1A (gene 3552); experiment: BSK_LPS_IL1a: BioMAP Diversity Plus: LPS Assay for Interleukin-1 alpha (IL1a) Biomarker Activity (AID 2283080)
How it was run: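 Human umbilical vein endothelial cells co-cultured with PBMC and stimulated with LPS; IL-1a measured by ELISA 24 h after dosing. Bidirectional fitting against DMSO; cytotoxicity checked by SRB staining in parallel cultures.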

[2] = read-out: Monocyte Chemoattractant Protein-1 (MCP1), CCL2 (gene 6347); experiment: BSK_LPS_MCP1: BioMAP Diversity Plus: LPS Assay for Monocyte Chemoattractant Protein-1 (MCP1) Biomarker Activity (AID 2283081);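 as to AC50: secreted MCP-1 protein quantified by ELISA in culture supernatant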
How it was run: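 Human umbilical vein endothelial cells co-cultured with PBMC, LPS-stimulated; secreted MCP-1 measured by ELISA 24 h after compound addition. Bidirectional curve fitting against DMSO baseline; SRB total-protein staining in parallel cultures for cytotoxicity.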

[3] = read-out: Macrophage colony-stimulating factor (MCSF), CSF1 (gene 1435); experiment: BSK_LPS_MCSF: BioMAP Diversity Plus: LPS Assay for Macrophage colony-stimulating factor (MCSF) Biomarker Activity (AID 2283083)
How it was run: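 HUVEC–PBMC co-culture, M-CSF measured by ELISA 24 h after chemical dosing. Fitted in both directions relative to DMSO as negative control; overt cytotoxicity assessed by SRB total-protein staining in parallel cultures.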

[4] = read-out: Tissue Factor, F3 (gene 2152); experiment: BSK_LPS_TissueFactor: BioMAP Diversity Plus: LPS Assay for Tissue Factor Biomarker Activity (AID 2283084)
How it was run: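 Human umbilical vein endothelial cells co-cultured with PBMC were dosed with compound. Cell-surface CD142 was measured by ELISA 24 h later. Activity was fitted bidirectionally against DMSO, with SRB total-protein staining in parallel cultures for cytotoxicity.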

[5] = read-out: Tumor necrosis factor (Homo sapiens) (UniProt P01375); experiment: BSK_LPS_TNFa: BioMAP Diversity Plus: LPS Assay for Tumour Necrosis Factor alpha (TNFa) Biomarker Activity (AID 2283085);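 as to AC50: TNFa protein level quantified by ELISA in the co-culture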
How it was run: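 TNFa was quantified by ELISA in LPS-activated co-cultures of human endothelial cells and PBMC, 24 h post-dosing. Both increases and decreases versus DMSO were fitted.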

[6] = read-out: Vascular cell adhesion molecule 1 (VCAM1), VCAM1 (gene 7412); experiment: BSK_LPS_VCAM1: BioMAP Diversity Plus: LPS Assay for Vascular cell adhesion molecule 1 (VCAM1) Biomarker Activity (AID 2283086)
How it was run: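 VCAM-1 quantified by ELISA in an LPS-activated co-culture of human endothelial cells and peripheral blood mononuclear cells, read 24 h post-treatment. Fitted in both directions versus DMSO; parallel SRB staining flags overt cytotoxicity.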

CD38, CD38 (gene 952) = experiment: BSK_SAg_CD38: BioMAP Diversity Plus: SAg Assay for CD38 Biomarker Activity (AID 2283087)
How it was run: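 CD38 quantified by ELISA (fluorescence) in a superantigen-activated endothelial cell–PBMC co-culture at 24 h post-dose. Activity fitted in both directions relative to DMSO; parallel SRB and Alamar Blue cytotoxicity read-outs.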

CD40, CD40 (gene 958) = experiment: BSK_SAg_CD40: BioMAP Diversity Plus: SAg Assay for CD40 Biomarker Activity (AID 2283088)
How it was run: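 HUVEC plus PBMC co-culture, superantigen-activated, with CD40 read by ELISA 24 h after dosing. Curves fitted in both directions against DMSO. Overt cytotoxicity checked by parallel SRB total-protein staining.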

CD69, CD69 (gene 969) = experiment: BSK_SAg_CD69: BioMAP Diversity Plus: SAg Assay for CD69 Biomarker Activity (AID 2283089);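 as to AC50: cell surface CD69 protein quantified by ELISA with fluorescence detection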
How it was run: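 HUVEC co-cultured with PBMC were dosed with chemical, and CD69 was measured by ELISA with fluorescence read-out 24 h later. Bidirectional curve fitting used DMSO as negative control and activity baseline.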

Measured: AC50

Sequence of Tumor necrosis factor (Homo sapiens) (P01375 whole entry, looked up): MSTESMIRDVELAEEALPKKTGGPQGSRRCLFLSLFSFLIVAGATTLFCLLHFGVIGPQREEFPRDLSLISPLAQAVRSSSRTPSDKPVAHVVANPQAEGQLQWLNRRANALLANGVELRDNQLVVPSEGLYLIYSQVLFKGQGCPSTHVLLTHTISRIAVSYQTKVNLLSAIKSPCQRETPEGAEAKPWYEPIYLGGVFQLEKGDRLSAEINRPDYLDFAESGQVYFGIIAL

CC(CCl)OP(=O)(OC(C)CCl)OC(C)CCl (configuration not stated)
inactive: [1] | [2] | [3] | [4] | [5] | [6] | CD38, CD38 (gene 952) | CD40, CD40 (gene 958) | CD69, CD69 (gene 969)

FC(F)(F)C(F)(F)C(F)(F)C(F)(F)C(F)(F)C(F)(F)C(F)(F)C(F)(F)CCS
active: [4] 1.02 µM
inactive: [1] | [2] | [3] | [4] | [5] | [6] | CD38, CD38 (gene 952) | CD40, CD40 (gene 958) | CD69, CD69 (gene 969)

C#C[C@]1(O)CC[C@H]2[C@@H]3CCc4cc(OC)ccc4[C@H]3CC[C@@]21C
active: [1] 31.1 µM | [2] 0.0185 µM | [5] 34.6 µM | CD38, CD38 (gene 952) 27.1 µM | CD69, CD69 (gene 969) 15.2 µM
inactive: [3] | [4] | [6] | CD40, CD40 (gene 958)

Oc1ccc(Nc2ccccc2)cc1
active: [6] 20 µM | CD38, CD38 (gene 952) 20 µM | CD40, CD40 (gene 958) 8.57 µM | CD69, CD69 (gene 969) 14 µM
inactive: [1] | [2] | [3] | [4] | [5]

CCCCCCCCCCCCCCCC[N+](C)(C)Cc1ccccc1
active: [1] 9.26 µM | [2] 11.4 µM | [3] 1.74 µM | [4] 10.7 µM | [5] 3.79 µM | [6] 3.77 µM | CD38, CD38 (gene 952) 13 µM | CD40, CD40 (gene 958) 14.7 µM | CD69, CD69 (gene 969) 12.4 µM

OCCCC(F)(F)C(F)(F)C(F)(F)F
inactive: [1] | [2] | [3] | [4] | [5] | [6] | CD38, CD38 (gene 952) | CD40, CD40 (gene 958) | CD69, CD69 (gene 969)

CCCCCCCCC(F)(F)C(F)(F)C(F)(F)C(F)(F)C(F)(F)C(F)(F)F
inactive: [1] | [2] | [3] | [4] | [5] | [6] | CD38, CD38 (gene 952) | CD40, CD40 (gene 958) | CD69, CD69 (gene 969)

FC(F)(F)C(F)(F)C(F)(F)CI
inactive: [1] | [2] | [3] | [4] | [5] | [6] | CD38, CD38 (gene 952) | CD40, CD40 (gene 958) | CD69, CD69 (gene 969)

O=C(O)C(F)(F)C(F)(F)C(F)(F)F
inactive: [1] | [2] | [3] | [4] | [5] | [6] | CD38, CD38 (gene 952) | CD40, CD40 (gene 958) | CD69, CD69 (gene 969)

C=C(C)C(=O)OCC(F)(F)C(F)(F)C(F)(F)C(F)(F)C(F)(F)C(F)(F)C(F)(F)F
inactive: [1] | [2] | [3] | [4] | [5] | [6] | CD38, CD38 (gene 952) | CD40, CD40 (gene 958) | CD69, CD69 (gene 969)
active: [5] 0.0246 µM
